{"source": "PubChem BioAssay AID1376", "about": "(SRMLSC, 2008)", "note": "Among all 220,000 compounds or so, about 530 (0.24%) were called active. The sample as a whole holds a higher share of actives than the screen did. Potency and affinity values are given separately. Unmarked numbers belong to inactive results. Cut-off read from the data, not from the text of the source: active = inhibition above about 13%; inconclusive = no clear call, values can overlap the other calls; inactive = below that."}
{"biological_target": "Bifunctional protein GlmU (Mycobacterium tuberculosis (strain ATCC 25618 / H37Rv)) (UniProt P9WMN3)", "sequence (P9WMN3 whole entry, looked up)": "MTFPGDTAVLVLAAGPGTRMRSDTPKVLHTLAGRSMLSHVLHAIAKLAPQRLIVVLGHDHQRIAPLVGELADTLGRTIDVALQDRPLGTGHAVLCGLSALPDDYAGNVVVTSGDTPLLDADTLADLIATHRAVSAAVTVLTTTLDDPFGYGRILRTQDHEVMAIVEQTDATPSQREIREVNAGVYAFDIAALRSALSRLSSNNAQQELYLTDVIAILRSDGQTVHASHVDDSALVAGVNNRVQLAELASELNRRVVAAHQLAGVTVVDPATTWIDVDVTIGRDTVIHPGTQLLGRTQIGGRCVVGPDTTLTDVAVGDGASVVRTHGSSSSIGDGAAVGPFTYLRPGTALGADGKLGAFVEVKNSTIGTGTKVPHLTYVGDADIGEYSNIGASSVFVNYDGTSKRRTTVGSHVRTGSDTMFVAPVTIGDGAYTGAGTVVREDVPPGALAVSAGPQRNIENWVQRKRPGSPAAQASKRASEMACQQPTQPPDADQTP", "test": "inhibition of mycobacterial GlmU enzyme – biochemical, glucosamine-1-phosphate acetyltransferase (AID 1376);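 note: 0% = complete reaction with vehicle and 100% = reaction without substrate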", "details": "M. tuberculosis GlmU acetyltransferase enzyme assay; stronger effect = higher value;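 tested at 30 µM in the primary screen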"}
{"smiles": "O=C(O)c1ccc(-n2cccc2/C=C2/NC(=O)N(c3ccccc3)C2=O)cc1", "inhibition": "14.4% (active)"}
{"smiles": "COc1cccc(C(=O)Cn2c(=N)n(C)c3ccccc32)c1", "inhibition": "13% (active)"}
{"smiles": "Cc1cccc(/C(N)=N/OC(=O)CCc2ccccc2)c1", "inhibition": "3.83%"}
{"smiles": "CS(=O)(=O)N(CC(=O)Nc1c(F)cccc1F)c1cccc([N+](=O)[O-])c1", "inhibition": "1.32%"}
{"smiles": "CC(C)S(=O)(=O)C1=NSC2=NC(=O)/C(=C\\c3ccc(-c4ccccc4)o3)C(=N)N21", "inhibition": "4.83%"}
{"smiles": "COc1ccc(C2CC(c3ccc(OC)cc3)n3nc(N)nc3N2)cc1", "note": "(centres undefined)", "inhibition": "1.16%"}
{"smiles": "CN1CCN(c2ccc([N+](=O)[O-])c(Sc3nncn3C)c2)CC1", "inhibition": "-2.97%"}
{"smiles": "O=C(NCCCn1ccnc1)C1CC(c2ccccc2Cl)=NO1", "note": "(centres undefined)", "inhibition": "-2.77%"}
{"smiles": "COc1ccc(S(=O)(=O)NCC2CCCN(C(=O)CNC(C)=O)C2)cc1", "note": "(centres undefined)", "inhibition": "-0.35%"}
{"smiles": "CC(C)Oc1ccc(C(=O)Nc2ccc(N3CCCC3)cc2)cc1", "inhibition": "2.23%"}
{"smiles": "Cc1ccccc1/C=C1\\SC(=S)N(/N=C/c2cc([N+](=O)[O-])ccc2O)C1=O", "inhibition": "-0.74%"}
{"smiles": "O=C(O)c1cccc(-n2cccc2/C=C2/NC(=O)N(c3ccc(Cl)cc3)C2=O)c1", "inhibition": "68.6% (active)"}
{"smiles": "COc1ccc(CCNC(=O)COC(=O)CCC(=O)c2ccc(F)cc2)cc1", "inhibition": "1.09%"}
{"smiles": "Cc1cccc(C2C3=C(Nc4[nH]n(-c5ccccc5)c(=O)c42)c2ccccc2C3=O)c1", "note": "(centres undefined)", "inhibition": "14.6% (active)"}
{"smiles": "C/C(=N\\N1CCN(C)CC1)c1ccc(Cl)c(Cl)c1", "inhibition": "-1.93%"}
{"smiles": "O=C(O)c1ccc2c(c1)C(=O)/C(=C/c1ccccc1)C2=O", "inhibition": "18.9%"}
{"smiles": "Cc1ccc(S(=O)(=O)Nc2nccs2)cc1[N+](=O)[O-]", "inhibition": "-3.62%"}
{"smiles": "O=C(O)CCCCC1SCC2NC(=O)NC21", "note": "(centres undefined)", "inhibition": "-2%"}
{"smiles": "Cc1ccc(NC(=S)N/N=C2\\CC3CC=CC23)c(C)c1", "note": "(centres undefined)", "inhibition": "2.83%"}
{"smiles": "CC(C)(C)C(=O)n1nc(-c2ccccc2)oc1=O", "inhibition": "-3.45%"}
{"smiles": "COc1cc(CNCc2c[nH]c3ccccc23)cc(OC)c1", "inhibition": "0.77%"}
{"smiles": "O=C(NC1CCCCC1)Oc1cc2oc(=O)sc2cc1Br", "inhibition": "-0.42%"}
{"smiles": "CC(C)NC(=O)c1ccccc1NC(=O)CS(=O)(=O)Cc1ccccc1", "inhibition": "-2.67%"}
{"smiles": "Cc1cccc(Cn2cccc2/C=C2/C(=N)N3C=CSC3=NC2=O)c1", "inhibition": "-1.25%"}
{"smiles": "Cc1ccc(-n2nc3c(c2NC(=O)c2ccc4c(c2)OCO4)CSC3)cc1", "inhibition": "-1.67%"}
{"smiles": "CCOc1ccc(Nc2nc3ccccc3c(=O)s2)cc1", "inhibition": "13.8% (active)"}
{"smiles": "Cc1[nH]ccc(=O)c1OCc1c(Cl)cccc1Cl", "inhibition": "-3.63%"}
{"smiles": "O=C(Nc1ccc(Cl)cc1)c1ccc2nsnc2c1", "inhibition": "4.02%"}
{"smiles": "Cc1cccc(S(=O)(=O)Nc2cccc3c2C(=O)c2ccccc2-3)c1", "inhibition": "2.87%"}
{"smiles": "COc1ccc(NC(=O)CN2C(=O)c3cccc4cccc2c34)c(OC)c1", "inhibition": "0.85%"}
{"smiles": "Cc1cc(C=O)c(C)n1-c1cccc(C(=O)O)c1", "inhibition": "6.93%"}
{"smiles": "COc1cc(C(=O)Nn2c(O)c(C3=c4ccccc4=NC3=O)sc2=S)ccc1O", "inhibition": "4.03%"}
{"smiles": "COc1cc(N(C(=O)Cc2cccs2)C(C(=O)NC2CCCCC2)c2cccc(OC)c2OC)ccc1-n1cnnn1", "note": "(centres undefined)", "inhibition": "-6.93%"}
{"smiles": "CCOC(=O)C1=C(N)OC2=C(C(=O)CCC2)C12C(=O)N(C)c1ccccc12", "note": "(centres undefined)", "inhibition": "2.06%"}
{"smiles": "COC(=O)Cc1ccc(NC(=S)NCCO)cc1", "inhibition": "-2%"}
{"smiles": "Cc1cnc(C)c(N2CCC(C(=O)NCc3cccs3)CC2)n1", "inhibition": "2.06%"}
{"smiles": "O=c1oc2ccccc2c(Nc2ccccc2)c1[N+](=O)[O-]", "inhibition": "0.42%"}
{"smiles": "S=c1[nH]nc(COc2ccccc2)n1/N=C/c1ccco1", "inhibition": "3.61%"}
{"smiles": "CC(C)(CNc1ccc([N+](=O)[O-])cc1Cl)CNS(C)(=O)=O", "inhibition": "-2.7%"}
{"smiles": "Cc1ccc(C(=O)NC(=S)NNC(=O)CC#N)cc1", "inhibition": "-2.12%"}
{"smiles": "COC(=O)N/N=C(\\C)c1ccc(OC(F)F)cc1OC(F)F", "inhibition": "6.36%"}
{"smiles": "CCc1nc(N2CCN(S(C)(=O)=O)CC2)c2c3c(sc2n1)CCCC3", "inhibition": "-2.08%"}
{"smiles": "O=C(O)c1ccc(COc2ccccc2/C=C2/NC(=O)N(c3cccc(Cl)c3)C2=O)cc1", "inhibition": "-4.52%"}
{"smiles": "O=C1CC(=O)c2c1cccc2[N+](=O)[O-]", "inhibition": "17% (active)"}
{"smiles": "CC(C)(Cc1ccc(O)cc1)NC(=O)CC(=O)N/N=C/c1ccc([N+](=O)[O-])cc1", "inhibition": "-2.21%"}
{"smiles": "Cn1c(=O)[nH]c(=O)c2c1nc(SCCO)n2CC(O)COc1ccccc1", "note": "(centres undefined)", "inhibition": "0.72%"}
{"smiles": "O=C(O)/C=C/C(=O)Nc1ccc2nccnc2c1", "inhibition": "0.78%"}
{"smiles": "O=C1NC(=S)S/C1=C\\c1ccc(SCc2ccccc2)o1", "inhibition": "68.3% (active)"}
{"smiles": "COc1cccc(-c2nnc(SCCC(=O)O)n2C)c1", "inhibition": "-2.35%"}
{"smiles": "N#C/C(=C\\c1ccc(C(=O)O)cc1)c1nc2sc3c(c2c(=O)[nH]1)CCCC3", "inhibition": "14.3% (active)"}
{"smiles": "Cc1ccc(-n2ncc3c(=O)n(-c4ccc(C)c(C)c4)c(C)nc32)cc1", "inhibition": "48.2% (active)"}
{"smiles": "CC(/C=C/c1ccccc1)=N\\NC(=O)c1ccncc1", "inhibition": "2.68%"}
{"smiles": "Cc1ccc(-c2nc(C)sc2CC(=O)NCc2ccco2)cc1", "inhibition": "14.4% (active)"}
{"smiles": "O=C(CCC(=O)OC(C(=O)c1ccccc1)c1ccccc1)Nc1ccccc1", "note": "(centres undefined)", "inhibition": "-0.93%"}
{"smiles": "N#Cc1c2c(c(NCCN3CCOCC3)n3c1nc1ccccc13)CCCC2", "inhibition": "6.82%"}
{"smiles": "O=C(c1ccccc1)c1ccccc1C(=O)N1CCOCC1", "inhibition": "-1.73%"}
{"smiles": "CSC1=NSC2=NC(=O)/C(=C\\c3coc4ccccc4c3=O)C(=N)N12", "inhibition": "7.97%"}
{"smiles": "Nc1ccc(Cc2ccc(N)c(C(=O)O)c2)cc1C(=O)O", "inhibition": "7.1%"}
{"smiles": "COC(=O)c1c(C)oc2cc(Br)c(OCC(=O)C(C)(C)C)cc12", "inhibition": "-1.38%"}
{"smiles": "CCCNC(=O)c1ccc(Cn2cc(C(F)(F)F)ccc2=O)cc1", "inhibition": "0.72%"}
{"smiles": "CC(C)(C)NC(=S)Nc1ccc(Br)cc1", "inhibition": "1.07%"}
{"smiles": "CC(=O)c1ccc(NC(=O)CSc2nnc(-c3ccco3)c(-c3ccco3)n2)cc1", "inhibition": "9.28%"}
{"smiles": "Cc1cc(C)n2nc(C(=O)NCCc3ccccc3)nc2n1", "inhibition": "14.6% (active)"}
{"smiles": "COc1ccc(NC(=O)C(c2ccccc2)c2ccccc2)cn1", "inhibition": "-4.39%"}
{"smiles": "O=C1NC(=O)/C(=C/c2ccc(O)cc2)S1", "inhibition": "2.35%"}
{"smiles": "Cc1ccc(C2=NC(=O)/C(=C/c3cc(O)c(O)c(Br)c3)S2)cc1", "inhibition": "17.7% (active)"}
{"smiles": "Cc1sc2nc(SCc3nnc(-c4cccs4)o3)n(C3CCCC3)c(=O)c2c1C", "inhibition": "-5.93%"}
{"smiles": "O=C(O)c1cc(-c2ccc(/C=C3\\NC(=O)N(c4ccccc4)C3=O)o2)ccc1Cl", "inhibition": "13.6% (active)"}
{"smiles": "CCOC(=O)/C(=N/Nc1ccccc1OC)N1CCCc2ccccc21", "inhibition": "3.21%"}
{"smiles": "Cc1ccccc1Nc1nc(N)nc(COC(=O)c2ccccc2)n1", "inhibition": "6.9%"}
{"smiles": "CC(C)(CN1CCN(c2ccccc2)CC1)NS(=O)(=O)c1ccccc1", "inhibition": "-4.3%"}
{"smiles": "CCOC(=O)CNC(=O)CSc1nc2sc(C)c(C)c2c(=O)n1C", "inhibition": "15% (active)"}
{"smiles": "CCN(CC)CCC/C(=N\\O)C(O)(c1ccccc1)c1ccccc1", "inhibition": "-1.2%"}
{"smiles": "C=CC1CN2CCC1CC2c1[nH]c2ccccc2c1CCO", "note": "(centres undefined)", "inhibition": "-1.33%"}
{"smiles": "COC(=O)Cc1ccc(NC(=S)NCCCO)cc1", "inhibition": "13.5% (active)"}
{"smiles": "CCOc1ccccc1CN1CCC(CO)(CCOc2ccccc2)CC1", "inhibition": "-6.84%"}
{"smiles": "COc1cc(/C=N/N=C2/C(=O)Nc3ccccc32)ccc1O", "inhibition": "1.01%"}
{"smiles": "CCC(=O)Nc1cccc(C2=NOC3(C2)C[C@@H](C(N)=O)N(C(=O)C(c2ccccc2)c2ccccc2)C3)c1", "note": "(some centres undefined)", "inhibition": "7.01%"}
{"smiles": "O=C1/C(=C/C=C/c2ccco2)SC(=S)N1c1ccc(O)cc1", "inhibition": "7.16%"}
{"smiles": "COc1cc(C2C=C(c3cccs3)Nc3ncnn32)cc(OC)c1OC", "note": "(centres undefined)", "inhibition": "-2.57%"}
{"smiles": "Cc1cccc(NC(=S)NNC(=O)c2csc3c2CCC(C)C3)c1", "note": "(centres undefined)", "inhibition": "2.66%"}
{"smiles": "COc1ccc(OCC(O)Cn2c(Br)nc3c2c(=O)[nH]c(=O)n3C)cc1", "note": "(centres undefined)", "inhibition": "-0.99%"}
{"smiles": "CCN1CCN(C(=O)NCc2ccccc2)CC1", "inhibition": "-0.69%"}
{"smiles": "Clc1ccc(-c2nnc(CSc3nnc(-c4cccs4)n3Cc3ccccc3)o2)cc1", "inhibition": "-1.83%"}
{"smiles": "O=C(NN1C(=O)/C(=C/C=C/c2ccco2)SC1=S)c1ccncc1", "inhibition": "10.6%"}
{"smiles": "Cc1ccc(NC(=O)C2c3ccccc3Oc3ccccc32)nc1", "inhibition": "-2.94%"}
{"smiles": "CC1=CC(C)(C)N2C(=O)C3(C(C#N)=C(N)OC4=C3C(=O)CCC4)c3c(C)c(C)cc1c32", "note": "(centres undefined)", "inhibition": "0.73%"}
{"smiles": "CCCS(=O)(=O)Nc1cccc(-c2nc3cccnc3s2)c1", "inhibition": "3.55%"}
{"smiles": "CCOc1cc(CNCc2cccs2)ccc1OCC(=O)NC(C)(C)C", "inhibition": "4.39%"}
{"smiles": "O=c1c2[nH]c3cccc(Cl)c3c2ncn1CCN1CCCCC1", "inhibition": "0.41%"}
{"smiles": "CC1CCN(c2nnc(-c3ccccc3)c3ccccc23)CC1", "inhibition": "0.97%"}
{"smiles": "FC(F)Oc1ccc(NC(=S)NCCc2ccccn2)cc1", "inhibition": "-3.82%"}
{"smiles": "O=[N+]([O-])c1ccc(O)c(/C=N/Nc2nc3ccccc3[nH]2)c1", "inhibition": "2.26%"}
{"smiles": "O=C1CC(N(O)c2ccccc2)C(=O)N1Cc1ccccc1", "note": "(centres undefined)", "inhibition": "8.24%"}
{"smiles": "O=S1(=O)CCN(Cc2cccc(Cl)c2)CC1", "inhibition": "-7.45%"}
{"smiles": "C/C(=N\\NC(=O)NC1CCCCC1)C1CCCCC1", "inhibition": "5.48%"}
{"smiles": "C#CCNC(=O)C1CCN(c2cc(C)nc(-c3ccccc3)n2)CC1", "inhibition": "-1.53%"}
{"smiles": "COc1cc(/C=C(\\C#N)c2nc3ccccc3[nH]2)cc(OC)c1O", "inhibition": "4.95%"}
{"smiles": "C=CCOc1ccc(/C(O)=C2/C(=O)C(=O)N(CCCn3ccnc3)C2c2ccco2)cc1", "note": "(centres undefined)", "inhibition": "5.54%"}
